Assay [1] in a line: qHTS assay to identify aromatase inhibitors - cell viability counter screen (AID 743084).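 Also: cells stimulated with testosterone during compound exposure; nearly all actives have a fitted effect of over 55% in size.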 On the technique in general: In qHTS, concentration-response curves come from the screen itself.
Assay [2] deals with Aryl hydrocarbon receptor (Homo sapiens) (UniProt P35869). The assay can be described thus: qHTS assay to identify small molecule that activate the aryl hydrocarbon receptor (AhR) signaling pathway (AID 743085).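 Also: HG2L7.5c1 human HepG2 liver cells with stably integrated DRE-driven firefly reporter; series mostly up to about 70 µM; nearly all actives have a fitted effect of over 15% in size.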 Summed up:
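24 h compound exposure, 37C, HepG2-derived HG2L7.5c1 cells with DRE-responsive luciferase. Readouts: fluorescence viability, then luminescence at room temperature after 30 min.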

A short description of assay [3]: qHTS assay to identify small molecule that activate the aryl hydrocarbon receptor (AhR) signaling pathway - cell viability counter screen (AID 743086). Also: nearly all actives have a fitted effect of over 45% in size. Also: potency is read from the fitted curve at half-maximal effect. Summed up: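 HepG2-AhR-luc (HG2L7.5c1) cells, 4000/well, were preincubated 5 h at 37C, exposed to compound in qHTS format for 24 hr at 37C, then given CellTiter-Fluor for 30 min; viability was read as fluorescence in the reporter wells.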

Assay [4] addresses Peroxisome proliferator-activated receptor gamma (Homo sapiens) (UniProt P37231). The experiment in a line: qHTS assay to identify small molecule agonists of the peroxisome proliferator-activated receptor gamma (PPARg) signaling pathway (AID 743094; active = well fitted activation curve with a large enough effect in the signal ratio in the repeat runs, not every such curve was filed as active; the % refers to the signal ratio). A digest of the protocol: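 Compounds dissolved in DMSO were added to PPARg UAS-bla HEK293H cells for 17 h at 37C, and reporter expression was quantified by fluorescence intensity after 1 h with LiveBLAzer B/G FRET substrate.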

The nature of assay [5]: qHTS assay to identify small molecule antagonists of the peroxisome proliferator-activated receptor gamma (PPARg) signaling pathway - cell viability counter screen (AID 743194). Also: nearly all actives have a fitted effect of over 55% in size. Summed up: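 PPARg-UAS-bla HEK293H cells were plated, rested 5 h at 37 C, then treated with compounds plus rosiglitazone (50 nM final) for 17 h at 37 C; viability was then read by CellTiter-Glo luminescence after 30 min at room temperature.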

The nature of assay [6]: qHTS assay for small molecule agonists of the antioxidant response element (ARE) signaling pathway (AID 743202; active = well fitted activation curve with a large enough effect in the signal ratio in the repeat runs, not every such curve was filed as active; the % refers to the signal ratio; also: potency is read from the fitted curve at half-maximal effect). A digest of the protocol:
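Compounds delivered in DMSO to ARE-bla HepG2 cells (2,000 cells/well, pre-incubated 5 h) and left 16 h at 37 C. LiveBLAzer B/G FRET substrate then added for 2 h at RT before fluorescence reading.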

Assay [7] in a line: qHTS assay for small molecule agonists of the antioxidant response element (ARE) signaling pathway - cell viability counter screen (AID 743203; calls by dose curve; also: nearly all actives have a fitted effect of over 55% in size). Summed up: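 Following 16 hrs of compound treatment at 37C, HepG2 cells with an ARE-controlled beta-lactamase gene were lysed with CellTiter-Glo. Luminescence was read after 30 min at room temperature.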
Assay [8] in a line: qHTS assay for small molecule activators of the heat shock response signaling pathway - cell viability counter screen (AID 743209). Also: nearly all actives have a fitted effect of over 50% in size. A digest of the protocol: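 Readout: CellTiter-Glo luminescence, 30 min at room temperature. System: HSE-bla HeLa cells, 1500/well, plated overnight. Treatment: compounds in DMSO, 5 h at 37 C.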
A short description of assay [9]: qHTS assay for small molecule activators of the heat shock response signaling pathway (AID 743210; active = well fitted activation curve with a large enough effect in the signal ratio in the repeat runs, with a control signal flat, not every such curve was filed as active; the % refers to the signal ratio;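 also: HeLa cells with beta-lactamase reporter driven by heat shock elements; series mostly up to about 63 µM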). Summed up:
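Reporter gene assay: HeLa cells stably bearing an HSE-bla construct, compound treatment 5 h at 37 C, LiveBLAzer substrate 2.5 h at RT, fluorescence intensity.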

Assay [10] in a line: qHTS assay to identify small molecule agonists of the peroxisome proliferator-activated receptor delta (PPARd) signaling pathway - cell viability counter screen (AID 743211). Also: nearly all actives have a fitted effect of over 55% in size. A digest of the protocol: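 Luminescent ATP viability assay (CellTiter-Glo, 30 min RT) in UAS-bla HEK293H cells carrying the PPAR delta reporter construct, 3000 cells/well, after a 17 h compound treatment at 37 C.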

Assay [11] can be described thus: qHTS assay to identify small molecule antagonists of the peroxisome proliferator-activated receptor delta (PPARd) signaling pathway - cell viability counter screen (AID 743213). Also: nearly all actives have a fitted effect of over 50% in size. A digest of the protocol:
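CellTiter-Glo was added to PPARd-bla HEK293H wells following 17 h compound treatment in the presence of 300 nM L165041. Luminescence was recorded after 30 min at room temperature.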

Assay [12] has as its target Bile acid receptor (Homo sapiens) (UniProt Q96RI1). The assay can be described thus: qHTS assay to identify small molecule antagonists of the farnesoid-X-receptor (FXR) signaling pathway (AID 743217; active = well fitted inhibition curve with a large enough effect in the signal ratio in the repeat runs, not every such curve was filed as active; the % refers to the signal ratio). Summed up:
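GeneBLAzer FXR-UAS-bla HEK 293T, CDCA-stimulated (50 uM final). Compound treatment 16 h, 37 °C. Detection: beta-lactamase cleavage of B/G FRET substrate, fluorescence.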

Assay [13] shares this target. The experiment in a line: qHTS assay to identify small molecule agonists of the farnesoid-X-receptor (FXR) signaling pathway (AID 743220; active = well fitted activation curve with a large enough effect in the signal ratio in the repeat runs, not every such curve was filed as active; the % refers to the signal ratio). Summed up: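 Beta-lactamase reporter under UAS control in GeneBLAzer FXR HEK 293T cells (5000/well) measured with LiveBLAzer FRET substrate after 2 h at room temperature. Compound exposure lasted 16 h at 37C.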
The nature of assay [14]: qHTS assay to identify small molecule antagonists of the farnesoid-X-receptor (FXR) signaling pathway - cell viability counter screen (AID 743221; active = well fitted cell-killing curve with a large enough effect in the repeat runs, not every such curve was filed as active; also: nearly all actives have a fitted effect of over 50% in size). Summed up: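 In GeneBLAzer FXR-UAS-bla HEK 293T cells stimulated with 50 uM chenodeoxycholic acid (final), compounds acted for 16 h at 37 C. Viability was assessed afterwards by CellTiter-Glo luminescence.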
Assay [15] deals with Vitamin D3 receptor (Homo sapiens) (UniProt P11473). The experiment in a line: qHTS assay to identify small molecule agonists of the vitamin D receptor (VDR) signaling pathway (AID 743222; calls by dose curve). Summed up:
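In VDR-bla cells, compound-induced beta-lactamase expression is quantified by FRET substrate fluorescence. Treatment lasts 16 h at 37C; substrate develops 2 h at room temperature.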

Assay [16] deals with Peroxisome proliferator-activated receptor delta (Homo sapiens) (UniProt Q03181). The experiment in a line: qHTS assay to identify small molecule agonists of the peroxisome proliferator-activated receptor delta (PPARd) signaling pathway (AID 743212; calls by dose curve). Summed up:
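A PPARd-bla HEK293H line with beta-lactamase under an Upstream Activator Sequence is treated with compounds at 37 C. Substrate loading for 2 h at room temperature precedes the fluorescence measurement.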

Assay [17] has the same target. The assay can be described thus: qHTS assay to identify small molecule antagonists of the peroxisome proliferator-activated receptor delta (PPARd) signaling pathway (AID 743215; active = well fitted inhibition curve with a large enough effect in the signal ratio in the repeat runs, not every such curve was filed as active; the % refers to the signal ratio;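 also: cells stimulated with agonist L165041 at 300 nM final during compound exposure; series mostly up to about 62 µM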). Summed up:
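HEK293H UAS-bla, PPARd; agonist L165041 300 nM final with cpd in DMSO; 37 C 17 h; FRET substrate, RT 2 h; fluorescence intensity.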

A short description of assay [18]: qHTS assay to identify small molecule agonists of the farnesoid-X-receptor (FXR) signaling pathway - cell viability counter screen (AID 743218). Also: nearly all actives have a fitted effect of over 45% in size. A digest of the protocol:
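Parallel cytotoxicity test: compound-treated (16 h, 37 C) HEK 293T FXR-bla reporter cells were lysed with CellTiter-Glo and luminescence recorded.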

For assay [19], the target named is Peroxisome proliferator-activated receptor gamma (Homo sapiens) (UniProt P37231). The assay can be described thus: qHTS assay to identify small molecule antagonists of the peroxisome proliferator-activated receptor gamma (PPARg) signaling pathway (AID 743191; calls by dose curve; also: series mostly up to about 63 µM; nearly all actives have a fitted effect of over 30% in size). A digest of the protocol:
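GeneBLAzer PPARg UAS-bla HEK293H cells carrying a UAS-driven beta-lactamase reporter were plated at 3000 cells/well, preincubated 5 h at 37C, then given compound for 17 h at 37C; LiveBLAzer B/G FRET substrate was read after 1 h at room temperature.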

Assay [20] addresses Vitamin D3 receptor (Homo sapiens) (UniProt P11473). The experiment in a line: qHTS assay to identify small molecule antagonists of the vitamin D receptor (VDR) signaling pathway (AID 743223; active = well fitted inhibition curve with a large enough effect in the signal ratio in the repeat runs, not every such curve was filed as active; the % refers to the signal ratio). Summed up:
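Agonist 1alpha,25-dihydroxyvitamin D3 (3 nM in well) was added with each compound to VDR-bla cells preincubated 4 h. Cells stood 16 h at 37C, then FRET substrate 2 h at room temperature; fluorescence intensity recorded.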

Results filed as inconclusive are left out. The source made the active and inactive calls. Unless noted, calls follow the shape of the dose curve; as a rule, active = well fitted curve in the direction sought with a large enough effect in the repeat runs; inconclusive = weak or mixed curves; inactive = no such curve, though single readings can be large; an effect the other way counts as inactive or inconclusive.

Chain of Peroxisome proliferator-activated receptor delta (Homo sapiens) (Q03181 whole entry, looked up): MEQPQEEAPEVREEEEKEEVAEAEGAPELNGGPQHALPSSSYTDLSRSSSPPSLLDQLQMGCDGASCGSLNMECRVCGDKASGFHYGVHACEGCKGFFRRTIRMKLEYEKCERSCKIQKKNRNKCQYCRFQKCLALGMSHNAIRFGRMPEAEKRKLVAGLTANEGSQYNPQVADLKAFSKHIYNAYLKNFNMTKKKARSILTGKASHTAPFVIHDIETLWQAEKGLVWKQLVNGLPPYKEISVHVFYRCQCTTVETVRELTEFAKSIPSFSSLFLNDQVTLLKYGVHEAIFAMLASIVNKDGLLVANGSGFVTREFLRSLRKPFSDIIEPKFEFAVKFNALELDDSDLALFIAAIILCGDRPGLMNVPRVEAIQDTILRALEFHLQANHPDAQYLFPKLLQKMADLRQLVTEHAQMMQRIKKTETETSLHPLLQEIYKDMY
Chain of Bile acid receptor (Homo sapiens) (Q96RI1 whole entry, looked up): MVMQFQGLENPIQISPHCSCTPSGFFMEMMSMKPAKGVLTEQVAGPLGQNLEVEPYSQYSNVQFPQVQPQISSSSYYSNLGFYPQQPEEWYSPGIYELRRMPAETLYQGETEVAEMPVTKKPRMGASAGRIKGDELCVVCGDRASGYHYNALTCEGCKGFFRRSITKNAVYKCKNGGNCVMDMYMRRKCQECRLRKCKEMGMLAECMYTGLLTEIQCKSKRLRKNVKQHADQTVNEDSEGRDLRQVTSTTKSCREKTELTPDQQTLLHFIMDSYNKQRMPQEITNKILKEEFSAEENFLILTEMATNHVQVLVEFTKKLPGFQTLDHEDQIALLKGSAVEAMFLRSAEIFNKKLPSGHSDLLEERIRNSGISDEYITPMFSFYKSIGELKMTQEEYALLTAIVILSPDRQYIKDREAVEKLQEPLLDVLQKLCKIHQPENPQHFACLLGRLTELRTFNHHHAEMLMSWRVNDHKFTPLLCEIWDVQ
Chain of Vitamin D3 receptor (Homo sapiens) (P11473 whole entry, looked up): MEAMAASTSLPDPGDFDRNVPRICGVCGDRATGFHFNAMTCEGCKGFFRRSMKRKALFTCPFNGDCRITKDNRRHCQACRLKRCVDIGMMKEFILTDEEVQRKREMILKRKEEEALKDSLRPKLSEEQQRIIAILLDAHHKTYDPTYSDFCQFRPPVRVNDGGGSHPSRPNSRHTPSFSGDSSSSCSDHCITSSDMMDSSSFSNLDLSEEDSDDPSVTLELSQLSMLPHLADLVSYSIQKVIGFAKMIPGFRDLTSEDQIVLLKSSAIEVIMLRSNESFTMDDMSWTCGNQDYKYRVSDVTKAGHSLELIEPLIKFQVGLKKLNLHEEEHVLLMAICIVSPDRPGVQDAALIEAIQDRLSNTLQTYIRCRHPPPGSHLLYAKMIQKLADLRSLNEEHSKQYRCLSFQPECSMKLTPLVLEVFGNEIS
Chain of Peroxisome proliferator-activated receptor gamma (Homo sapiens) (P37231 whole entry, looked up): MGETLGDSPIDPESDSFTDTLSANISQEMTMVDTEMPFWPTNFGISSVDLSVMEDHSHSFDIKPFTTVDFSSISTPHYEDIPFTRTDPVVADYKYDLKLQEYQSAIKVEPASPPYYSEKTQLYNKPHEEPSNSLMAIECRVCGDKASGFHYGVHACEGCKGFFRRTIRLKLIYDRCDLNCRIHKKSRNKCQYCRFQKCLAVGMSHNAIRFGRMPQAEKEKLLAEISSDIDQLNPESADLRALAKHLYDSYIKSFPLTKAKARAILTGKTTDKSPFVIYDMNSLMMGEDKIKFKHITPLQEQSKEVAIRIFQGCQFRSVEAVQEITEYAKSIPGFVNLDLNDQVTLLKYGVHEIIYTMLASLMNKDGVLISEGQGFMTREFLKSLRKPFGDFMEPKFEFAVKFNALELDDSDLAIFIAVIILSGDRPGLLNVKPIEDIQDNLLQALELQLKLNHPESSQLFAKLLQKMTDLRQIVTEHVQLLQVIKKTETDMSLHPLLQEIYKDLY
Chain of Aryl hydrocarbon receptor (Homo sapiens) (P35869 whole entry, looked up): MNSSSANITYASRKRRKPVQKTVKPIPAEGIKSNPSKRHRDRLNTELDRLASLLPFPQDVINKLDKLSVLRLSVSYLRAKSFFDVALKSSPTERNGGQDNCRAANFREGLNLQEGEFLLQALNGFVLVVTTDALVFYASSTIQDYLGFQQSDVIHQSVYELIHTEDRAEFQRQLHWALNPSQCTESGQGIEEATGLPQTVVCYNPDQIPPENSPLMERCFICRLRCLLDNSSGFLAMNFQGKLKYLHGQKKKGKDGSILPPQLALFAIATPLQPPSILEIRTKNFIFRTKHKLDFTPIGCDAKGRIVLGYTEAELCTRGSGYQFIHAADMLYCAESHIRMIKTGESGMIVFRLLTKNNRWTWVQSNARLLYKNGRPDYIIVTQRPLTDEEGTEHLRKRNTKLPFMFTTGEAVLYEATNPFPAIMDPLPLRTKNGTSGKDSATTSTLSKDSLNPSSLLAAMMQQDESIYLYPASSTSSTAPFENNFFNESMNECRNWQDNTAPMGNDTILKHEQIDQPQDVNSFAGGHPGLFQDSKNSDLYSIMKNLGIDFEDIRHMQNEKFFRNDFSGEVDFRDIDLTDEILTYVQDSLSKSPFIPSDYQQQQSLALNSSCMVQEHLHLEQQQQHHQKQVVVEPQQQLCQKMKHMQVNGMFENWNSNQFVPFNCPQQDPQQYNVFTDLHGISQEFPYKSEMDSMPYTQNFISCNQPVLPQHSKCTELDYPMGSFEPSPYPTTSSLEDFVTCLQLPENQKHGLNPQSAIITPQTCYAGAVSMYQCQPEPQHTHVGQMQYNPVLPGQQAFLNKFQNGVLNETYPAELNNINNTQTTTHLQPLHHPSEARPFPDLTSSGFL

For the molecule `O=S(=O)(Oc1ccc(Cl)cc1)c1ccccc1`, the Potency entry in assay [1], in assay [2], in assay [3], in assay [4], in assay [5] and in [6] was “inactive” throughout. Further, the Potency entry in assay [7], in assay [8], in [9], in assay [10], in assay [11] and in [12] was “inactive” in each case. For the same molecule, the Potency entry in [13], in assay [14] and in [15] was “inactive” each time.

Consider `C[C@@H](c1ncncc1F)C(O)(Cn1cncn1)c1ccc(F)cc1F` (some centres not stated), for which the Potency result in assay [1], in assay [2], in assay [3], in [4], in [5] and in assay [6] was “inactive” throughout. In addition, the Potency entry in assay [7], in assay [8], in assay [9], in assay [10], in [16] and in assay [11] was “inactive” in each case. For the same molecule, the Potency result in assay [17], in assay [12], in [18] and in assay [14] was “inactive” each time.

With `Cc1[nH]c(C)c(Cl)c(=O)c1Cl`, the Potency entry in assay [1], in [2], in assay [3], in assay [4], in assay [19] and in assay [6] was “inactive” throughout. The Potency result in assay [7], in assay [8], in [9], in assay [10], in assay [16] and in [17] was “inactive” each time. Also, the Potency result in assay [18], in assay [14] and in assay [15] was “inactive” in each case. For the same molecule, in assay [20], the molecule was called inactive.

With `C=CC1CC2C=CC1C2` (configuration not stated), the Potency entry in [1], in assay [2], in [3], in assay [4], in assay [5] and in [6] was “inactive” each time. For the same molecule, the Potency entry in assay [7], in assay [8], in assay [9], in assay [10], in assay [16] and in assay [14] was “inactive” in each case. Also, the Potency result in [15] is “inactive”. Moreover, the call in [20] was inactive.

Turning to `CC[N+](C)(CC)CCOC(=O)C(O)(c1ccccc1)C1CCCCC1` (configuration not stated), the Potency result in assay [1], in [2], in assay [3], in assay [4], in [5] and in [6] was “inactive” in each case. Also, the Potency result in [7], in assay [8], in [9], in assay [10], in [11] and in [18] was “inactive” throughout. The Potency result in assay [14] and in [15] was “inactive” in each case.

Turning to `CC(C)C[C@H]1C(=O)N2CCC[C@H]2[C@]2(O)O[C@](NC(=O)[C@@H]3C=C4c5cccc6[nH]c(Br)c(c56)C[C@H]4N(C)C3)(C(C)C)C(=O)N12`, the Potency entry in [1], in [2], in [5], in [7], in [8] and in assay [9] was “inactive” throughout. In addition, the Potency result in [18], in assay [14] and in assay [15] was “inactive” throughout. Also, the Potency in [3] was 26.6 µM (active); in [6] it was 4.13 µM (active). Also, the call in assay [20] was inactive.

For the origin of these results see PubChem BioAssay (Tox21).
